Some compounds were tested as several samples or in several runs, with calls that do not always agree. The source made the active and inactive calls. A call without a number means that no potency is given here. Unless noted, calls follow the shape of the full dose curve.
How the values were obtained:
[1] = qHTS assay to identify small molecule antagonists of the thyroid receptor (TR) signaling pathway (AID 743065; active = well fitted curve in the direction sought with a large enough effect in the repeat runs; inconclusive = weak or mixed curves; inactive = no such curve, though single readings can be large; an effect the other way counts as inactive or inconclusive; also: nearly all actives have a fitted effect of over 55% in size; also: potency is read from the fitted curve at half-maximal effect)
Summary of the method: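 Antagonism measured as loss of luciferase signal in GH3 cells stably carrying a TRE-luciferase reporter, co-treated with compound and T3 (1 nM final) for 23.5 h at 37 C. Viability was read in the same well by CellTiter-Fluor.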

[2] = tested on: thyroid hormone receptor (rat, GH3 cells); experiment: qHTS assay to identify small molecule agonists of the thyroid receptor (TR) signaling pathway (AID 743066)
[3] = qHTS assay to identify small molecule antagonists of the estrogen receptor alpha (ER-alpha) signaling pathway - cell viability counter screen (AID 743074);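 also: HEK293 cells carrying ER-alpha-UAS-bla reporter stimulated with 17beta-estradiol; nearly all actives have a fitted effect of over 45% in size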; also: potency is read from the fitted curve at half-maximal effect
[4] = biological target: Estrogen receptor (Homo sapiens) (UniProt P03372); experiment: qHTS assay to identify small molecule agonists of the estrogen receptor alpha (ER-alpha) signaling pathway (AID 743075); also: potency is read from the fitted curve at half-maximal effect
[5] = biological target: Estrogen receptor (Homo sapiens) (UniProt P03372); experiment: qHTS assay to identify small molecule agonists of the estrogen receptor alpha (ER-alpha) signaling pathway using the BG1 cell line (AID 743079; active = well fitted curve in the direction sought with a large enough effect in the repeat runs; inconclusive = weak or mixed curves; inactive = no such curve, though single readings can be large; an effect the other way counts as inactive or inconclusive; also: nearly all actives have a fitted effect of over 20% in size; also: potency is read from the fitted curve at half-maximal effect); conditions: BG1Luc4E2 cells, ERE-luciferase agonist, 22 h; activation: at 70.3 µM (top of the series)
[6] = qHTS assay to identify small molecule antagonists of the estrogen receptor alpha (ER-alpha) signaling pathway using the BG1 cell line (AID 743080);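 also: BG1 cells stimulated with 17beta-estradiol alongside compound; nearly all actives have a fitted effect of over 25% in size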; also: potency is read from the fitted curve at half-maximal effect
Summary of the method: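 Quantitative HTS on the Tox21 10K library: BG1 cells with endogenous ER-alpha and ERE-luciferase reporter, 17beta-estradiol stimulation, 21.5 h compound exposure, luminescence endpoint with parallel fluorescence cytotoxicity counter-read.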

[7] = qHTS assay to identify small molecule antagonists of the estrogen receptor alpha (ER-alpha) signaling pathway using the BG1 cell line - cell viability counter screen (AID 743081; active = well fitted curve in the direction sought with a large enough effect in the repeat runs; inconclusive = weak or mixed curves; inactive = no such curve, though single readings can be large; an effect the other way counts as inactive or inconclusive;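 also: compound given together with 17beta-estradiol as the ER stimulus; nearly all actives have a fitted effect of over 45% in size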)
Aromatase (Homo sapiens) = Aromatase (Homo sapiens) (UniProt P11511); experiment: qHTS assay to identify aromatase inhibitors (AID 743083; active = well fitted curve in the direction sought with a large enough effect in the repeat runs; inconclusive = weak or mixed curves; inactive = no such curve, though single readings can be large; an effect the other way counts as inactive or inconclusive; also: nearly all actives have a fitted effect of over 55% in size; also: potency is read from the fitted curve at half-maximal effect)
[8] = biological target: Estrogen receptor (Homo sapiens) (UniProt P03372); experiment: qHTS assay to identify small molecule antagonists of the estrogen receptor alpha (ER-alpha) signaling pathway (AID 743069; active = well fitted curve in the direction sought with a large enough effect in the signal ratio in the repeat runs, not every such curve was filed as active; inconclusive = weak or mixed curves, or effect the other way; inactive = no such curve, though single readings can be large or run the other way; the % refers to the signal ratio; also: potency is read from the fitted curve at half-maximal effect)
Summary of the method: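 Compound effects are measured against 17beta-estradiol stimulation in HEK293 cells with a UAS-controlled beta-lactamase reporter for ER-alpha. Exposure lasts 18 hr at 37C; LiveBLAzer B/G FRET substrate follows for 2 hr at room temperature.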

Estrogen receptor (Homo sapiens), sequence (P03372 whole entry, looked up): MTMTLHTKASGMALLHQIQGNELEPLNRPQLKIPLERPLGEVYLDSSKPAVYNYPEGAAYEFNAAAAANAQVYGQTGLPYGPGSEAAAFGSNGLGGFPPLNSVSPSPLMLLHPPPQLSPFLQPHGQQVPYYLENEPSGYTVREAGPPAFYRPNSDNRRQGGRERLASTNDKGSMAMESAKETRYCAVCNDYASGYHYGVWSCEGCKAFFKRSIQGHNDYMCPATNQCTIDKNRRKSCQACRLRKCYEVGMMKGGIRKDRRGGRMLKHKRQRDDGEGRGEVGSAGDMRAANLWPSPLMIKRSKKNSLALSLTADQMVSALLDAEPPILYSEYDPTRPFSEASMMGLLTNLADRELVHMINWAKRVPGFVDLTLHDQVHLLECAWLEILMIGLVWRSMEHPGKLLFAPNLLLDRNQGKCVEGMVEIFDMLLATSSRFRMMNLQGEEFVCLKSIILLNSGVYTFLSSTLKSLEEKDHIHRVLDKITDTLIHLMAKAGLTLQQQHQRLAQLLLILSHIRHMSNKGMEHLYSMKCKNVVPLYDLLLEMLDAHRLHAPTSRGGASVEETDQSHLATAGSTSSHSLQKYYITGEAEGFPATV
Aromatase (Homo sapiens), sequence (P11511 whole entry, looked up): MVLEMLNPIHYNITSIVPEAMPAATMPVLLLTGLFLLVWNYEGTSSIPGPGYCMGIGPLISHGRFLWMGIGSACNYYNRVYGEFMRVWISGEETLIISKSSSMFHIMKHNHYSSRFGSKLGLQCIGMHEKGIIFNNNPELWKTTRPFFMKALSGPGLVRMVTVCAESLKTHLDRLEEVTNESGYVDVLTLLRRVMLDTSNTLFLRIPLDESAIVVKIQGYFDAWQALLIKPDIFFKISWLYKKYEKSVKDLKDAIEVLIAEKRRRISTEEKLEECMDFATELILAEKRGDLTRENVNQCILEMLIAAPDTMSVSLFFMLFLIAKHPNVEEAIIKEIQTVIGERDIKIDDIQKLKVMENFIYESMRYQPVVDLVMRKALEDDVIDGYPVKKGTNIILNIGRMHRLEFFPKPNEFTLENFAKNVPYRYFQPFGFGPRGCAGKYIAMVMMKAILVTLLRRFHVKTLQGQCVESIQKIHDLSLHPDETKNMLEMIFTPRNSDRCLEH

SMILES | Potency [1] | Potency [2] | Potency [3] | Potency [4] | Potency [5] | Potency [6] | Potency [7] | Potency (Aromatase (Homo sapiens)) | Potency [8]
COC(=O)[C@H]1[C@H]2C[C@@H]3c4[nH]c5cc(OC)ccc5c4CCN3C[C@H]2C[C@H](OC)[C@@H]1OC | inactive | inactive | inactive | inactive | inactive | inactive | inactive | inactive | –
C[C@@H]1C[C@H]2[C@@H]3CCC4=CC(=O)C=C[C@]4(C)[C@@]3(F)[C@@H](O)C[C@]2(C)[C@@]1(O)C(=O)COC(=O)c1cccc(S(=O)(=O)O)c1 | inactive | inactive | inactive | inactive | 15 µM (active) | – | inactive | inactive | –
CCCCCCCCCCCCCCCC(=O)OC[C@@H](NC(=O)C(Cl)Cl)[C@H](O)c1ccc([N+](=O)[O-])cc1 | inactive | inactive | – | – | inactive | inactive | inactive | inactive | inactive
Cc1cc2nc3c(=O)[nH]c(=O)nc-3n(C[C@H](O)[C@H](O)[C@H](O)COP(=O)(O)OP(=O)(O)OC[C@H]3O[C@@H](n4cnc5c(N)ncnc54)[C@H](O)[C@@H]3O)c2cc1C | inactive | inactive | 16.9 µM (active) | inactive | inactive | inactive | – | inactive | –
CC(O)CN(C)C (stereo unspecified) | inactive | inactive | inactive | – | 11.9 µM (active) | inactive | inactive | inactive | inactive
NCCC[C@H](N)C(=O)O | inactive | inactive | – | inactive | inactive | inactive | – | inactive | inactive
CC(C)C(=O)OCC(=O)[C@@]12O[C@H](C3CCCCC3)O[C@@H]1C[C@H]1[C@@H]3CCC4=CC(=O)C=C[C@]4(C)[C@H]3[C@@H](O)C[C@@]12C | 10.6 µM (active) | inactive | inactive | inactive | – | – | inactive | inactive | 21.3 µM [inconclusive] (active)
O=C(Nc1ccc(O)cc1)c1ccccc1O | inactive | inactive | inactive | inactive | 13.3 µM (active) | – | inactive | inactive | inactive
CCCCCCCN(CC)CCCC(O)c1ccc(NS(C)(=O)=O)cc1 (stereo unspecified) | 21.1 µM (active) | inactive | inactive | – | – | – | – | – | –
Cc1cc(C)c(NC(=O)C[C@H](CC(=O)O)c2cccc3ccccc23)c(C(=O)N2CCC3(CCCC3)CC2)c1 | inactive | inactive | – | inactive | 29.8 µM (active) | inactive | inactive | inactive | inactive
CC1=C(/C=C/C(C)=C/C=C/C(C)=C/C=C/C=C(C)/C=C/C=C(C)/C=C/C2=C(C)C(=O)CCC2(C)C)C(C)(C)CCC1=O | inactive | inactive | inactive | 26.8 µM [inconclusive] (active) | 5.31 µM (active) | – | – | inactive | inactive
Cc1c(Cl)cccc1Nc1ncccc1C(=O)O | 23.7 µM (active) | inactive | inactive | inactive | – | – | inactive | inactive | –
CC(C)(C)NC(=O)[C@H]1CC[C@H]2[C@@H]3CC=C4C=C(C(=O)O)CC[C@]4(C)[C@H]3CC[C@]12C | inactive | inactive | – | inactive | inactive | inactive | – | inactive | inactive
CC1=C(C(=O)OCCN(Cc2ccccc2)c2ccccc2)C(c2cccc([N+](=O)[O-])c2)C(P2(=O)OCC(C)(C)CO2)=C(C)N1 (stereo unspecified) | 13.3 µM (active) | inactive | inactive | inactive | inactive | inactive | inactive | – | –
CC1(C)S[C@@H]2[C@H](NC(=O)C(C(=O)Oc3ccc4c(c3)CCC4)c3ccccc3)C(=O)N2[C@H]1C(=O)O (stereo partly specified) | inactive | inactive | inactive | inactive | – | inactive | inactive | inactive | inactive
CCOC(=O)COc1ccc2c(C)c(CCN(CC)CC)c(=O)oc2c1 | inactive | inactive | – | inactive | inactive | inactive | inactive | inactive | inactive
C[C@]12CC[C@@H]3c4ccc(O)cc4CC[C@H]3[C@@H]1CC[C@@H]2OP(=O)(O)O | inactive | inactive | inactive | 0.0013 µM [inconclusive] (active) | 0.0021 µM (active) | inactive | inactive | inactive | –
O=C1C(=O)c2ncccc2-c2cccnc21 | 1.68 µM (active) | inactive | inactive | inactive | – | 5.96 µM (active) | inactive | 23.7 µM (active) | –
CC1(C)S[C@@H]2[C@H](NC(=O)[C@H](NC(=O)N3CCN(S(C)(=O)=O)C3=O)c3ccccc3)C(=O)N2[C@H]1C(=O)O | inactive | inactive | inactive | inactive | 11.9 µM (active) | inactive | inactive | inactive | inactive
C/C(=C(\CCOC(=O)c1ccccc1)SS/C(CCOC(=O)c1ccccc1)=C(/C)N(C=O)Cc1cnc(C)nc1N)N(C=O)Cc1cnc(C)nc1N | 23.7 µM (active) | inactive | inactive | inactive | – | inactive | inactive | inactive | inactive
COc1cc([C@@H]2c3cc4c(cc3C(O[C@@H]3O[C@@H]5CO[C@@H](C)O[C@H]5[C@H](O)[C@H]3O)C3COC(=O)[C@@H]32)OCO4)cc(OC)c1OP(=O)(O)O (stereo partly specified) | 11.9 µM (active) | inactive | – | inactive | 11.9 µM (active) and inactive | inactive | – | inactive | inactive
O=[N+]([O-])c1ccc(Oc2ccc(N=C=S)cc2)cc1 | 29.8 µM (active) | inactive | inactive | inactive | – | – | – | 26.6 µM (active) | 0.848 µM [inconclusive] (active)
C=CCOc1ccc(CC(=O)O)cc1Cl | inactive | inactive | inactive | 3.79 µM [inconclusive] (active) | 0.266 µM (active) | inactive | inactive | inactive | –
CCN(CC)CCOc1ccc2nc(N(C)C)sc2c1 | inactive | inactive | inactive | inactive | 26.6 µM (active) | – | inactive | inactive | inactive
Cn1c(=O)c2c(ncn2CCOC(=O)C(C)(C)Oc2ccc(Cl)cc2)n(C)c1=O | inactive | inactive | inactive | inactive | inactive | 29.8 µM (active) | inactive | inactive | –
Cc1ncc(COP(=O)(O)O)c(CN)c1O | inactive | inactive | – | inactive | inactive | inactive | inactive | inactive | inactive
CO/N=C(\C(=O)N[C@@H]1C(=O)N2C(C(=O)OCOC(=O)C(C)(C)C)=C(/C=C\c3scnc3C)CS[C@H]12)c1csc(N)n1 | inactive | inactive | inactive | inactive | inactive | inactive | inactive | inactive | –
CN(C)CCOc1ccccc1Cc1ccccc1 (tested in a mixture with another compound) | – | inactive | inactive | – | – | – | inactive | inactive | –
CC(CN(C)C)CN1c2ccccc2S(=O)(=O)c2ccccc21 (stereo unspecified) | – | inactive | inactive | inactive | inactive | inactive | – | inactive | inactive
C[C@]12CCC(=O)C[C@@H]1CC[C@@H]1[C@@H]2CC[C@]2(C)C=CC[C@@H]12 | – | inactive | inactive | 8.49 µM [inconclusive] (active) | 11.9 µM (active) | inactive | inactive | inactive | –

Reference: PubChem BioAssay (Tox21)
